Results: PubChem BioAssay (NCI)
About 83,000 compounds went through this panel and 20% of them were active in at least one assay; those are over-represented in the sample as a whole.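 For each line, cells grew in 96-well plates with the test compound present at a single concentration for 48 hours.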 Values without a mark were called inactive. The source made the active and inactive calls. The calls were made as follows: active = growth percent below 10; inactive = the rest.

Key:
Assay in all cases: NCI-60 one-dose screen, 48 h (100 = growth as untreated, 0 = no growth, -100 = all killed)
SR leukemia = details: 10 µM unless noted
RPMI-8226 leukemia = details: 10 µM unless noted
OVCAR-8 ovarian = details: 10 µM unless noted
OVCAR-5 ovarian = details: 10 µM unless noted
OVCAR-4 ovarian = details: 10 µM unless noted
SK-OV-3 ovarian = details: 10 µM unless noted
IGROV1 ovarian = details: 10 µM unless noted
OVCAR-3 ovarian = details: 10 µM unless noted
HS 578T breast = details: 10 µM
NCI/ADR-RES ovarian = details: 10 µM unless noted
T-47D breast = details: 10 µM unless noted
BT-549 breast = details: 10 µM unless noted
MDA-MB-435 melanoma = details: 10 µM unless noted
SW-620 colon = details: 10 µM unless noted
MCF7 breast = details: 10 µM unless noted
HCT-116 colon = details: 10 µM unless noted
HCC-2998 colon = details: 10 µM
KM12 colon = details: 10 µM unless noted

Row | Compound | growth (SR leukemia) | growth (RPMI-8226 leukemia) | growth (OVCAR-8 ovarian) | growth (OVCAR-5 ovarian) | growth (OVCAR-4 ovarian) | growth (SK-OV-3 ovarian) | growth (IGROV1 ovarian) | growth (OVCAR-3 ovarian) | growth (HS 578T breast) | growth (NCI/ADR-RES ovarian) | growth (T-47D breast) | growth (BT-549 breast) | growth (MDA-MB-435 melanoma) | growth (SW-620 colon) | growth (MCF7 breast) | growth (HCT-116 colon) | growth (HCC-2998 colon) | growth (KM12 colon)
1 | C[N+](C)(CCOC(c1ccccc1)c1ccccc1)CC(=O)OCc1ccccc1 | 115% | 111% | 106% | 103% | 93.5% | 106% | 106% | 103% | 108% | 105% | 120% | 94.8% | 97.9% | 108% | 97% | 105% | 106% | 99.9%
2 | Cc1cc(N(CCNc2ccnc3cc(Cl)ccc23)Cc2ccc3c(c2)OCO3)nc(N2CCCC2)n1 | -46.7% (active) | -27.3% (active) | 7.4% (active) | 20.6% | -44.9% (active) | 40.9% | -14.4% (active) | -30.7% (active) | 6.29% (active) | 31.1% | -36.4% (active) | -7.74% (active) | -69.5% (active) | 8.91% (active) | 7.77% (active) | -68.8% (active) | -24.4% (active) | 44.9%
3 | CCCCCCCC(=O)SCC/C=C/[C@@H]1CC(=O)NCc2cccc(n2)C2=N[C@@](C)(CS2)C(=O)N[C@@H](C(C)C)C(=O)N1 | 18.9% | 17.1% | 32.1% | 25.5% | 34.4% | 10.3% | 26% | 22% | 26.2% | 86.7% | -7.49% (active) | 41.4% | 19.6% | 69.3% | 28.3% | 2.91% (active) | 12.6% | 24.9%
4 | COc1ccc(Cc2cc(-c3ccccc3C)n[nH]c2=O)cc1 | 103% | 39.9% | 99.9% | 101% | 92.5% | 102% | 53.7% | 96.4% | 90.9% | 105% | 94.4% | 132% | 117% | 103% | 95.4% | 98% | 110% | 97.9%
5 | Cc1cc2c(-c3nc4ccccn4c3Nc3cccc4ccccc34)c(O)c(O)cc2c(O)c1-c1c(C)cc2c(-c3nc4ccccn4c3Nc3cccc4ccccc34)c(O)c(O)cc2c1O | 27.5% | 14.5% | 39.8% | 66.8% | 56% | 24.2% | 47.8% | 68.3% | 39.7% | 81.6% | 15.5% | 27.9% | 21.6% | 23.9% | 14.7% | -5.99% (active) | 41.8% | 20.1%
6 | O=C(NCCO)Nc1ccc(-c2nc(N3CCOCC3)c3cccn3n2)cc1 | 8.14% (active) | 7.85% (active) | 5.91% (active) | -11% (active) | -15.5% (active) | -37.1% (active) | -25.9% (active) | 0.347% (active) | -34.5% (active) | 34.5% | -32.6% (active) | -5.61% (active) | -6.22% (active) | 22.3% | 7.74% (active) | 20.4% | 24% | 14.7%
7 | c1cc[n+](Cc2c3ccccc3cc3c2ccc2ccccc23)cc1 | 21.2% | 17.6% | 39.8% | 81.1% | 34.4% | 87.9% | 13.7% | 36% | 13.3% | 99.3% | 30.8% | 10.4% | 51% | 57.4% | 31.9% | 58.1% | 42.8% | 35.9%
8 | COC(=O)C1=C(C(=O)OC)C23C=C(C)C1C2=C(C)C1(CC1)[C@@](C)(O)C3=O (some centres undefined) | 66.6% | 92.3% | 12.7% | -3.58% (active) | 1.65% (active) | -21.6% (active) | 3.08% (active) | -2.36% (active) | 23.2% | -3.49% (active) | -3.03% (active) | -35.7% (active) | -18.2% (active) | 78.1% | 11.3% | 5.3% (active) | -22.1% (active) | 29.6%
